rRNA inh HTS = reduced GFP signal of wild-type E. coli, primary screen, bacterial rRNA inhibitor project, GFP/RFP fluorescence, OD600, single point; E. coli WT GFP vs humanized-ribosome RFP mutants, 24 h; stronger effect = lower value; DMSO median 0, no signal -100; GFP signal change (wild-type ribosome), % (test concentration not listed); 1.6% of 350,000 active; AID 720706, 2013;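 active = significant combined selectivity score with lowered wild-type GFP, culture density cut under 30%, mutant RFP and density less affected; inactive = any of these conditions unmet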
MITF act = activators of MITF-driven TRPM1 promoter reporter, primary screen, cell-based, SK-MEL-5, luciferase, single point. SK-MEL-5 TRPM1-promoter luciferase, 24 h; % of positive control, neutral wells = 0. activation, % at 12.5 µM. 0.75% of 300,000 active. AID 588334, 2011;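 active = mean activation of at least 80% with every replicate also reaching 80%; inconclusive = mean reaches 80% but some replicate falls short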;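 also: 0% = neutral control wells and 100% = parthenolide positive control wells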
Wnt act = Wnt/beta-catenin pathway activators, primary screen, cell-based, plate reader, single point. 1.2% of 300,000 active. Wnt/beta-catenin reporter cell assay, activator. activation, % at 9.35 µM; in the data active = activation above about 30%, passing the limit was not always enough; inconclusive = no clear call, values can overlap the other calls;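 also: 0% = neutral control wells and 100% = positive control wells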
esBAF inh = Bmi1 luciferase reporter increase in mESCs, primary screen, esBAF inhibitor project, mouse ES cells, Bmi1 luciferase knock-in, single point | 2% of 350,000 active | AID 602393, 2012 | 24 h; 100% = twice the neutral-well signal | reporter increase, % at 12.5 µM; in the data active = activation above about 40%; inconclusive = no clear call, values can overlap the other calls;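 also: 0% = median of the plate's neutral control wells and 100% = double that signal; a rise in the Bmi1 reporter signal indicates esBAF inhibition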
AF4-AF9 inh = inhibitors of AF4 peptide binding to AF9, primary screen, biochemical, AlphaScreen, biotin-AF4 peptide, FLAG-AF9, single point | Protein AF-9 (Homo sapiens), P42568 | inhibition, % at 10 µM | 0.47% of 350,000 active | AID 651704, 2012;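 active = every replicate reaching a set inhibition limit, whatever the replicate mean, cut at about 25% in these data; inconclusive = mean inhibition reaches that limit but some replicates miss it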;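 also: 0% = plate neutral control median and 100% = total signal loss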
* hit, by the source's call; u = inconclusive; x = not tested or not shown. A selection: hits, their analogues and other compounds. The true share with any hit is near 3.7%.

SMILES	rRNA inh HTS	MITF act	Wnt act	esBAF inh	AF4-AF9 inh
CCOC(=O)C1CCCCN1C(=O)CCc1nnc(-c2ccc3c(c2)OCO3)o1 (stereo not drawn)	1.0	40.0	21.2	38.3	-0.6
CCC(=O)Nc1ccc(-c2ccc(N3CCC(C)CC3)nn2)cc1	x	88.5*	x	48.4*	x
C#CCNC(=O)C[C@@H]1C[C@@]2(C(=O)OC)CC(C)(C)CC=C2N(CCc2ccc(OC)c(OC)c2)C1=O	-2.7	x	0.6	x	-1.2
CCCCCC(=O)N/N=C/c1ccc([N+](=O)[O-])o1	5.9	-34.9	2.4	x	3.9
COc1ccc2c3c(n(C)c2c1)[C@@H](CO)NCC31CN(C(=O)CC2CC2)C1	3.9	x	x	x	-10.7
O=C(Nc1ccc(Cl)cc1F)c1cccc2ccccc12	7.0	x	9.9	46.9*	-3.1
CN(C(=O)c1cc2c(s1)-c1ccccc1S(=O)(=O)C2)c1ccccc1	-18.6	8.3	7.5	109.9*	7.8
O=C(NC1CC1)c1cccc(NC(=O)C2CC2)c1	24.9	4.3	-0.1	-11.6	1.3
Cc1nc2ccccc2c(=O)n1/N=C/c1cccs1	-19.1*	16.3	2.3	x	3.7
Clc1ccccc1OCc1nnc(-c2ccccc2Br)o1	x	99.3*	x	114.8*	x
O=C(COC(=O)c1ccccc1)NCC1CCCO1 (stereo not drawn)	4.6	8.1	x	49.0*	x
CCCN1C(=O)c2ccc(C(=O)Nc3nccs3)cc2C1=O	4.0	x	3.5	43.3*	x
COCC(O)CNc1ccccc1 (stereo not drawn)	19.6	-7.3	-8.1	x	2.0
COCC(=O)N1CCC2(CC1)CN(Cc1ccc3c(c1)OCO3)[C@@H](CO)c1c2c2ccc(OC)cc2n1C	1.1	x	x	x	-1.4
CC(C)Cc1nc2c(nnn2Cc2ccccc2F)c(=O)[nH]1	-9.0	-0.5	0.6	4.1	37.7*
O=C(Nc1ccccc1)ON=C1c2ccccc2-c2ccccc21	-35.0*	-12.8	-0.4	x	-1.6
Cc1ccccc1NC(=O)c1ccc2ccccc2c1	-8.6	72.8	2.6	44.8*	0.9
O=C(NC1=NCCS1)Nc1ccccc1	x	40.8	42.4*	x	x
CNc1cc(-c2cnn(CC(C)C)c2)ncn1	-1.8	x	u	51.2*	-0.7
O=c1cc(NS(=O)(=O)c2ccccc2)nc(SCc2c(Cl)cccc2Cl)[nH]1	-14.0	-8.8	x	x	1.3
Cc1cccc(C(=O)NCC(c2ccco2)N(C)C)c1 (stereo not drawn)	23.7	8.1	0.6	2.1	0.9
O=C(N=Nc1c(O)[nH]c2ccc(Br)cc12)c1ccccc1-n1cccc1	-29.0*	-16.0	-6.9	10.3	-71.9
COc1ccc(C2CC(c3ccccc3)=NN2c2ccc(N)cc2)cc1 (stereo not drawn)	-22.4	-1.1	3.4	x	6.2
CCCC#Cc1ccc2c(c1)O[C@H](CN(C)S(C)(=O)=O)[C@H](C)CN([C@@H](C)CO)S2(=O)=O	-5.2	x	x	-4.7	0.4
O=C(Nc1ccc(Oc2ccccc2)cc1)c1csc(COCCO)n1	x	x	x	35.1	0.7
SMILES	rRNA inh HTS	MITF act	Wnt act	esBAF inh	AF4-AF9 inh
C[C@H](O)C#Cc1ccc2c(c1)O[C@H](CN(C)C(=O)C1CC1)[C@H](C)CN([C@@H](C)CO)S2(=O)=O	1.7	x	x	-1.3	-7.3
O=C(Nc1ccc(NC(=O)c2cccs2)c(Cl)c1)c1ccco1	-27.1*	-1.1	-1.0	x	1.0
COc1ccc(NC(=O)CCCN2C(=O)CN(C)C2=O)c(OC)c1	x	3.0	-1.5	0.5	33.0*
O=C(COC(=O)c1nc(Cl)ccc1Cl)Nc1ccc(Cl)cc1	-9.1	-17.4	-0.5	-3.7	-1.4
C[C@@H]1CN([C@@H](C)CO)C(=O)c2cc(NC(=O)Nc3ccccc3)ccc2O[C@@H](C)CCCCO[C@@H]1CN(C)S(=O)(=O)c1cn(C)cn1	-1.6	x	x	1.0	-2.7
CN(C)CC(=O)N[C@H]1CC[C@@H](CCNC(=O)C2CC2)O[C@H]1CO	1.8	x	x	x	-3.2
O=C(C1CCC1)N1C[C@@H]2[C@H](c3ccccc31)[C@H](CO)N2C(=O)Nc1cccc(F)c1	0.2	x	x	1.1	34.7*
COc1ccc(C2=NS(=O)(=O)N(C)C(C(=O)NC(C)c3ccccc3)=C2)cc1OC (stereo not drawn)	-14.3	12.0	-1.1	-5.7	0.0
c1ccc2c(-c3csc(-c4ccncc4)n3)c[nH]c2c1	-27.3*	126.3*	28.4	52.2*	0.6
